Among the data in PubChem BioAssay (NCI) are growth values, retold here.

Among the test systems are NCI-H23 lung; NCI-H226 lung; NCI-H322M lung; HOP-62 NSCLC; NCI-H460 lung; HOP-92 NSCLC; NCI-H522 lung; A549/ATCC NSCLC; 786-0 renal; COLO 205 colon; DU-145 prostate; K-562 leukemia; MALME-3M melanoma; MDA-MB-231 breast; RXF 393 renal; SF-268 CNS; SF-295 CNS; SF-539 CNS; UACC-257 melanoma; M14 melanoma.
Holding throughout (assay): NCI-60 one-dose screen, 48 h (100 = growth as untreated, 0 = no growth, -100 = all killed)
What all share (conditions): 10 µM unless noted

Values joined by “and” are separate entries in the source; they are usually repeats but may differ in a detail not shown here. Identical values can stand only once. This is part of a sample that, as a whole, favours compounds with a hit. Of some 83,000 tested, about 20% had one in any assay.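 Results are percent growth after 48 hours of single-concentration exposure. 100 means growth as in untreated cells, lower positive values show inhibition; negative values down to -100 show cell death.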 Active and inactive are the calls of the source. How the source made its calls: active means growth percent below 10; inactive means the rest.

In the case of `CC[CH2][Sn]([Cl])([Cl])[CH2]CC.Oc1ccccc1C=NCCN=Cc1ccccc1O`, the growth is 56.4% (inactive) and 34.2% (inactive) in the experiment on NCI-H23 lung; 11% (inactive) and 17.4% (inactive) in the experiment with NCI-H226 lung; 105% (inactive) and 92.4% (inactive) in the experiment on NCI-H322M lung; 103% (inactive) and 83.8% (inactive) in the experiment on HOP-62 NSCLC; 110% (inactive) and 90.5% (inactive) in the experiment on NCI-H460 lung; 40% (inactive) and 29.2% (inactive) in the experiment with HOP-92 NSCLC. Moreover, the growth in the experiment with NCI-H522 lung was -87.6% (active) and -83.2% (active); in the experiment on A549/ATCC NSCLC it was 103% (inactive) and 92.3% (inactive); in the experiment on 786-0 renal, 65.2% (inactive) and 59.1% (inactive); in the experiment with COLO 205 colon, 50.6% (inactive) and -12.1% (active); in the experiment with DU-145 prostate, 81.3% (inactive) and 76.9% (inactive); in the experiment on K-562 leukemia it was 4.37% (active) and -23.9% (active). For the same compound, the growth in the experiment on MALME-3M melanoma is 4.96% (active) and -43.8% (active); with MDA-MB-231 breast, 38.7% (inactive) and 28.5% (inactive); with RXF 393 renal, 51.7% (inactive) and 1.58% (active); in the experiment on SF-268 CNS, 49.7% (inactive) and 20.3% (inactive); in the experiment on SF-295 CNS, 93.2% (inactive); in the experiment with SF-539 CNS it was 59.9% (inactive) and 37.8% (inactive). The growth is 51.4% (inactive) and 5.28% (active) with UACC-257 melanoma; 69.6% (inactive) and 39% (inactive) with M14 melanoma.

Take `CO/N=C1\CC[C@]2(C)[C@H]3CC[C@]4(C)C(=O)CC[C@H]4[C@@H]3C[C@@H]3SC(N)=N[C@@]32C1`: the growth is 99.4% (inactive) in the experiment on NCI-H23 lung; 107% (inactive) in the experiment with NCI-H226 lung; 105% (inactive) in the experiment with NCI-H322M lung; 112% (inactive) in the experiment on HOP-62 NSCLC; 98.9% (inactive) in the experiment with NCI-H460 lung; 105% (inactive) in the experiment with HOP-92 NSCLC. Further, the growth is 94.9% (inactive) in the experiment on NCI-H522 lung; 101% (inactive) in the experiment on A549/ATCC NSCLC; 98% (inactive) in the experiment on 786-0 renal; 111% (inactive) in the experiment on COLO 205 colon; 87.9% (inactive) in the experiment on DU-145 prostate; 70.7% (inactive) in the experiment with K-562 leukemia. Further, the growth is 94% (inactive) in the experiment with MALME-3M melanoma; 101% (inactive) in the experiment with MDA-MB-231 breast; 104% (inactive) with RXF 393 renal; 93.5% (inactive) in the experiment with SF-268 CNS; 99.1% (inactive) in the experiment with SF-295 CNS; 100% (inactive) with SF-539 CNS. Moreover, the growth was 101% (inactive) in the experiment with UACC-257 melanoma and 86% (inactive) in the experiment with M14 melanoma.

For the compound `CCCCCCCCCCCCCCCCCC1OCC(COC(=O)O[C@@H](C(=O)O[C@H]2C[C@@]3(O)[C@@H](OC(=O)c4ccccc4)[C@@H]4[C@]5(OC(C)=O)CO[C@@H]5C[C@H](O)[C@@]4(C)C(=O)[C@H](OC(C)=O)C(=C2C)C3(C)C)[C@@H](NC(=O)c2ccccc2)c2ccccc2)O1` (stereo not given in full), the growth in the experiment with NCI-H23 lung was 40.3% (inactive); with NCI-H226 lung it was 53.4% (inactive); with NCI-H322M lung, 58.8% (inactive); in the experiment on HOP-62 NSCLC it was 60.5% (inactive); with NCI-H460 lung, 18.2% (inactive); in the experiment on HOP-92 NSCLC, 94.8% (inactive). In addition, the growth in the experiment with NCI-H522 lung is 48.6% (inactive); in the experiment on A549/ATCC NSCLC, 53.2% (inactive); in the experiment with 786-0 renal it was 80.9% (inactive); with COLO 205 colon it was 24.7% (inactive); with DU-145 prostate it was 44.4% (inactive); with K-562 leukemia, 18.8% (inactive). Further, the growth in the experiment on MALME-3M melanoma was 59.3% (inactive); in the experiment with MDA-MB-231 breast, 81.8% (inactive); with RXF 393 renal, 28.1% (inactive); with SF-268 CNS it was 59.1% (inactive); with SF-295 CNS, 48.4% (inactive); in the experiment with SF-539 CNS it was 51.2% (inactive). Also, the growth in the experiment on UACC-257 melanoma was 69.8% (inactive); in the experiment on M14 melanoma it was 37.8% (inactive).

Turning to `C[C@]12CC[C@@H](OC(=O)N(CCCl)N=O)C[C@@H]1CC[C@@H]1[C@@H]2CC[C@]2(C)C(=O)CC[C@@H]12`, the growth with NCI-H23 lung was 74.7% (inactive); in the experiment on NCI-H226 lung, 88% (inactive); with NCI-H322M lung, 57.5% (inactive); with HOP-62 NSCLC, 38.6% (inactive); in the experiment with NCI-H460 lung, -67.5% (active); with HOP-92 NSCLC it was -10.2% (active). The growth is 51.1% (inactive) in the experiment with NCI-H522 lung; 10.3% (inactive) in the experiment with A549/ATCC NSCLC; 28.4% (inactive) in the experiment with 786-0 renal; -72.1% (active) with COLO 205 colon; -0.658% (active) in the experiment with DU-145 prostate; 23.2% (inactive) with K-562 leukemia. Further, the growth in the experiment with MALME-3M melanoma was 108% (inactive); with MDA-MB-231 breast, 81.9% (inactive); with RXF 393 renal, 78% (inactive); with SF-268 CNS, 30.6% (inactive); with SF-295 CNS it was -15.7% (active); with SF-539 CNS, 1.49% (active). Further, the figures for the growth in the experiment with UACC-257 melanoma and in the experiment with M14 melanoma were 76.2% (inactive) and 72.5% (inactive), respectively.

On to `COc1cc(/C=C\[N+](=O)[O-])ccc1OCc1ccccc1`, for which the growth was 34.6% (inactive) in the experiment on NCI-H23 lung; 105% (inactive) in the experiment with NCI-H226 lung; 94.5% (inactive) with NCI-H322M lung; 30.7% (inactive) with HOP-62 NSCLC; 62.4% (inactive) in the experiment on NCI-H460 lung; 66.3% (inactive) in the experiment on HOP-92 NSCLC. Besides, the growth is 73.5% (inactive) in the experiment with NCI-H522 lung; 64.7% (inactive) in the experiment on A549/ATCC NSCLC; -17.4% (active) with 786-0 renal; 32.7% (inactive) in the experiment with COLO 205 colon; 44.3% (inactive) with DU-145 prostate; 0.133% (active) in the experiment with K-562 leukemia. The growth in the experiment on MALME-3M melanoma is 77.9% (inactive); in the experiment on MDA-MB-231 breast, 12.5% (inactive); in the experiment with RXF 393 renal, -86.1% (active); in the experiment with SF-268 CNS, 19.4% (inactive); in the experiment with SF-295 CNS, 48.7% (inactive); in the experiment with SF-539 CNS, 30.8% (inactive). Also, the growth in the experiment on UACC-257 melanoma was 61.8% (inactive); with M14 melanoma, 15.5% (inactive).

For `COC(=O)C12C3C4C1C1C2C3C41NC(=O)c1csc([C@@H](C[C@H](C(C)C)N(C)C(=O)[C@@H](NC(=O)[C@H]2CCCCN2C)C2CC2)OC(C)=O)n1` (stereo not given in full), the growth in the experiment with NCI-H23 lung is 35.8% (inactive); with NCI-H226 lung, 16.5% (inactive); with NCI-H322M lung, 38.5% (inactive); with HOP-62 NSCLC it was 4.51% (active); with NCI-H460 lung, 7.89% (active); with HOP-92 NSCLC, 22.6% (inactive). The growth is -21.1% (active) with NCI-H522 lung; 13% (inactive) in the experiment on A549/ATCC NSCLC; 22.7% (inactive) in the experiment with 786-0 renal; -65.4% (active) in the experiment with COLO 205 colon; 8.04% (active) with DU-145 prostate; 8.03% (active) in the experiment on K-562 leukemia. For the same compound, the growth with MALME-3M melanoma is 63.9% (inactive); with MDA-MB-231 breast, 4.12% (active); with RXF 393 renal it was 19.7% (inactive); with SF-268 CNS, 25.6% (inactive); with SF-295 CNS it was 9.2% (active); with SF-539 CNS, -24.4% (active). Moreover, the growth with UACC-257 melanoma is 56% (inactive); in the experiment on M14 melanoma it was 9.39% (active).

With `CCOC(=O)P(=O)(OCC)OCC`, the growth in the experiment on NCI-H23 lung was 112% (inactive); with NCI-H226 lung it was 106% (inactive); in the experiment on NCI-H322M lung it was 82.6% (inactive); in the experiment on HOP-62 NSCLC it was 109% (inactive); with NCI-H460 lung, 116% (inactive); with HOP-92 NSCLC, 94.9% (inactive). Besides, the growth in the experiment on NCI-H522 lung is 85.7% (inactive); in the experiment with A549/ATCC NSCLC, 101% (inactive); in the experiment on 786-0 renal, 113% (inactive); with COLO 205 colon, 112% (inactive); in the experiment on DU-145 prostate, 115% (inactive); with K-562 leukemia it was 121% (inactive). In addition, the growth in the experiment with MALME-3M melanoma was 122% (inactive); in the experiment on MDA-MB-231 breast, 110% (inactive); in the experiment with RXF 393 renal it was 115% (inactive); in the experiment with SF-268 CNS, 104% (inactive); with SF-295 CNS, 126% (inactive); with SF-539 CNS, 106% (inactive). Further, the growth in the experiment with UACC-257 melanoma is 102% (inactive); in the experiment with M14 melanoma, 116% (inactive).
